Test results as given in PubChem BioAssay AID362 (NMMLSC, 2006).
Out of some 4,300 compounds screened, about 60 (1%) were called active.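 Rule for the calls: active = inhibition of labelled peptide binding to the formyl peptide receptor of at least 65%; inactive = the rest.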 What follows is part of a selection rich in actives, with near analogues and random picks from the rest.

The compounds below were run against fMet-Leu-Phe receptor (Homo sapiens) (UniProt P21462) (assay: FPR binders displacing fluorescent formyl peptide, primary screen, U937-FPR cells, fMLFK-FITC, flow cytometry (AID 362;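 for inhibition: plate controls were buffer control wells for no effect and unlabeled fMLFF blocking peptide for full effect; higher means less cell fluorescence so more probe displaced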)). Settings: fMLFK-FITC displacement; hits give high values, concentration not given here.
fMet-Leu-Phe receptor (Homo sapiens), sequence (P21462 whole entry, looked up): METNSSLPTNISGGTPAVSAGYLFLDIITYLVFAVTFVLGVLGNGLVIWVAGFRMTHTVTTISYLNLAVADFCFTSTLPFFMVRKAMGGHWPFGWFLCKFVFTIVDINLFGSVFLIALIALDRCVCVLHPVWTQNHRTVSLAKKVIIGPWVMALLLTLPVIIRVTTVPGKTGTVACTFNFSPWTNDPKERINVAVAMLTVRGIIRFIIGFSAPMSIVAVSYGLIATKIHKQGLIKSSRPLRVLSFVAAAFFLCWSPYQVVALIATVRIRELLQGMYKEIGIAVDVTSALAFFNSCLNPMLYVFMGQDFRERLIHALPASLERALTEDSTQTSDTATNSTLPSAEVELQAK

| Compound | inhibition |
| --- | --- |
| CCOC(=O)c1c(NC(=O)C2CCCCC2C(=O)O)sc2c1CCC(C(C)(C)CC)C2 (centres undefined) | 21% (inactive) |
| Cc1ccc2nc3c(cc(C(=O)NCc4ccco4)c(=N)n3C3CCCC3)c(=O)n2c1 | inactive |
| CCOc1cc(C2C(C(=O)OC3CCCCCC3)=C(C)NC3=C2C(=O)CCC3)cc([N+](=O)[O-])c1O (centres undefined) | 66.4% (active) |
| COc1c(O)ccc(C2Nc3ccc4ccccc4c3C3=C2C(=O)CC(C)(C)C3)c1[N+](=O)[O-] (centres undefined) | 15.3% (inactive) |
| CC(=O)Oc1ccc2c(=O)c(Oc3ccccc3)c(C(F)(F)F)oc2c1 | 97.6% (active) |
| CC1(C)CC(=O)C(C(C2=C(O)CC(C)(C)CC2=O)c2cccc(O)c2O)C(=O)C1 (centres undefined) | 57% (inactive) |
| CCN(C(=O)c1cccc(F)c1)c1ccc(C(O)(C(=O)OC)C(F)(F)F)cc1 (centres undefined) | 85.1% (active) |
| CCOc1cc(C2Nc3c(ccc4ccccc34)C3=C2CCCC3=O)cc(Br)c1O (centres undefined) | inactive |
| CCc1cc2c(=O)c(Oc3ccccc3)c(C(F)(F)F)oc2cc1O | 70.8% (active) |
| CCOc1ccc(C2C(C(=O)OC3CCCCC3)=C(C)NC3=C2C(=O)CCC3)cc1OC (centres undefined) | 20.2% (inactive) |
| Cc1ccccc1C(=O)NC1(C(F)(F)F)C(=O)Nc2c1c(=O)[nH]c(=O)n2-c1ccc(F)cc1 (centres undefined) | 12.2% (inactive) |
| CCOc1cc(C2C(C(=O)OC3CCCCCC3)=C(C)NC3=C2C(=O)CC(C)(C)C3)cc([N+](=O)[O-])c1O (centres undefined) | 40.2% (inactive) |
| CCOCCOC(=O)C1=C(C)NC2=C(C(=O)C(C(=O)OC)C(C)C2)C1c1cccc(Cl)c1 (centres undefined) | 30.9% (inactive) |
| CCCc1cc2c(=O)c(-c3ccc(C(=O)OCC)o3)coc2cc1OC(C)=O | 16.9% (inactive) |
| CC1(C)CC(=O)C2=C(C1)Nc1ncnn1C2c1cccc([N+](=O)[O-])c1 (centres undefined) | inactive |
| CC1=C(C)C/S(=N\S(=O)(=O)c2ccccc2)N(S(=O)(=O)c2ccccc2)C1 (centres undefined) | 103% (active) |
| CCOC(=O)c1c(-c2ccc(C)cc2C)csc1NC(=O)C1CCCCC1C(=O)O (centres undefined) | 94.2% (active) |
| O=c1oc2cc(O)ccc2c2c1CCC2 | 7% (inactive) |
| CC1(C)CC(=O)C2=C(C1)OC(N)=C(C#N)C2(C)C | inactive |
| CCOc1ccc2c(=O)c(Oc3ccccc3)c(C(F)(F)F)oc2c1 | inactive |
| COc1ccc(C2/C(=C(\O)c3ccc(F)cc3)C(=O)C(=O)N2CCCCCC(=O)O)c(OC)c1 (centres undefined) | 23.3% (inactive) |
| O=S(=O)(c1ccc(-c2csc(=Nc3cccc4ccccc34)n2CCCCO)cc1)N1CCCCC1 | inactive |

| Compound | inhibition |
| --- | --- |
| COCCOC(=O)C1=C(C)NC2=C(C(=O)C(C(=O)OC)C(C)C2)C1c1cccc(O)c1 (centres undefined) | 4.6% (inactive) |
| COc1ccc(N2C(=O)C3C4C=CC(C4)C3C2=O)cc1OC (centres undefined) | inactive |
| O=C(NCCCN1CCC(Cc2ccccc2)CC1)C1CCC(CNS(=O)(=O)c2ccccc2)CC1 (centres undefined) | inactive |
| CCOC(=O)c1c(NC(=O)C2C3C=CC(C3)C2C(=O)O)sc2c1CCCCCC2 (centres undefined) | 16.4% (inactive) |
| CCCOc1ccc(C2NC(=O)NC(C)=C2C(=O)OCC(C)CCC)cc1 (centres undefined) | inactive |
| O=C(CSc1nc2ccccc2c(=O)n1CC1CCC(C(=O)NCc2ccccc2Cl)CC1)NC1CCCC1 (centres undefined) | 4.5% (inactive) |
| CCC(C)C(Nc1ncnc2sc3c(c12)CCC3)C(=O)O (centres undefined) | 0.8% (inactive) |
| COc1ccc(N(CC(=O)N2CC3CC(C2)c2cccc(=O)n2C3)S(=O)(=O)c2c(C)noc2C)cc1 (centres undefined) | inactive |
| CCOCCOC(=O)C1=C(C)NC2=C(C(=O)C(C(=O)OC)C(C)C2)C1c1ccc(OC)c(O)c1 (centres undefined) | 23.5% (inactive) |
| CC1=CC(C)C2(COC(=O)Nc3ccccc3)COC(c3cccnc3)C1C2C (centres undefined) | inactive |
| Cc1cc(C)c(S(=O)(=O)NCC2CCC(C(=O)NCCc3ccc(Cl)cc3)CC2)c(C)c1 (centres undefined) | 18.5% (inactive) |
| COc1cc(C2C(C(=O)OC3CCCCC3)=C(C)NC3=C2C(=O)CC(c2ccc(Cl)cc2)C3)ccc1OC(C)=O (centres undefined) | 7% (inactive) |
| CC1(C)CC(=O)C(C(c2cccc([N+](=O)[O-])c2)C2C(=O)CC(C)(C)CC2=O)C(=O)C1 | 78.4% (active) |
| CCOC(=O)C1CCC(CN(Cc2cccc(Br)c2)S(=O)(=O)c2cccc(C(F)(F)F)c2)CC1 (centres undefined) | inactive |
| O=c1c(Oc2ccccc2)c(C(F)(F)F)oc2cc(O)ccc12 | 46.2% (inactive) |
| CCOC(=O)c1c(-c2ccc(OC)cc2)csc1NC(=O)C1CCCCC1C(=O)O (centres undefined) | 3% (inactive) |
| O=C(O)c1cccc(N2C(=O)C3C4CCC(C4)C3C2=O)c1 (centres undefined) | 31.6% (inactive) |
| COc1ccccc1C1Nc2c(C(=O)O)cccc2C2C3CCC(C3)C12 (centres undefined) | 20.9% (inactive) |
| CC1(C)CC(=O)C(C(c2ccc3ccccc3c2)C2C(=O)CC(C)(C)CC2=O)C(=O)C1 | 80.9% (active) |
| CC(=O)N1CCc2cc(S(=O)(=O)NC(C(=O)Nc3ccccn3)C(C)C)ccc21 (centres undefined) | inactive |
| COc1cc2c(C(=O)N(C)c3cccc(C(F)(F)F)c3)cn(CC(C)C)c(=O)c2cc1OC | inactive |
| CCCc1cc2c(=O)c(-c3ccc(C(=O)OCC)o3)c(C(=O)OCC)oc2cc1OC(C)=O | 96% (active) |
